Data on 40 compounds can be found in ChEMBL document CHEMBL1157539, “Thousands of chemical starting points for antimalarial lead identification” (Nature, 2010).

In the assay the test system is Plasmodium falciparum. Description: GSK_TCMDC: Inhibition of Plasmodium falciparum 3D7 in whole red blood cells, using parasite LDH activity as an index of growth. Test compounds present at 2uM. Format: functional.
`CC(C)CNCc1ccc(-c2ccc(CNC3CCN(Cc4ccccc4)CC3)cc2)cc1.O=C(O)C(F)(F)F` gave an Inhibition of 100%. `Cc1cccc2nc(-c3ccc(-c4ccc(CNCc5cccc(N)c5)cc4)cc3)[nH]c12.O=C(O)C(F)(F)F` showed an Inhibition of 100%. The same measure for `CN(c1ccccc1C(=O)Nc1cc(Cl)ccc1Oc1ccccc1)S(=O)(=O)c1ccccc1`: 99%; for `CC1(C)CCC(=Cc2ccc(Cl)cc2)CC1(O)Cn1ccnc1` (stereo not given): 99%; for `CO/C(=C\C=C\c1cc2cc(Cl)c(Cl)cc2[nH]1)C(=O)NCC(C)(C)CN(C)C`: 81%. Compound `Cc1ccccc1N1CCN(c2ccc(C(=O)Nc3ccccc3)cc2)CC1` returned an Inhibition of 89%. In turn, `COc1cc(CNc2ccc(N3CCCC3)cc2)cc(Cl)c1OC` registered an Inhibition of 100%.

`Cl.N=C(NCCCc1ccccc1)c1cccc(C(=N)NCCCc2ccccc2)n1` yielded an Inhibition of 98%.

Turning to `O=C(NC1CC1)c1cnc(N2CCCC(c3ccccc3)C2)c(Cl)c1.O=C(O)C(F)(F)F` (stereo not given), the Inhibition came to 95%. `CC(C)COc1ccc(Cl)cc1Cc1ccc(-c2nc3c(F)cccc3[nH]2)o1` displayed an Inhibition of 98%. `O=C(c1ccc(-c2ccc(-c3nc4cc(F)ccc4[nH]3)cc2)cc1)N1CCCCC1CN1CCC(O)C1` (stereo not given) yielded an Inhibition of 90%. In turn, `CN(C)CCNC(=O)N1CCCN(c2ncnc3cc(-c4ccc(Cl)cc4)sc23)CC1.O=C(O)C(F)(F)F` yielded an Inhibition of 98%.

The compound `CN1CCC(NCc2cccc(-c3ccc(S(=O)(=O)NCCN4CCCC4)s3)c2)CC1.O=C(O)C(F)(F)F` yielded an Inhibition of 91%. For the compound `COc1ccc(CN(C)CCCOc2ccc(NC(=O)C=Cc3ccc(C(C)(C)C)cc3)cc2)cc1OC`, the Inhibition turned out to be 100%. In turn, `Cc1ccc(-n2cc(CNCCCn3ccnc3)c(-c3cccc(C)c3)n2)cc1` yielded an Inhibition of 99%. For `Cc1ccc2[nH]c(-c3ccc(C=CC(=O)NC4CCN(Cc5ccccc5)CC4)cc3)nc2c1`, the Inhibition was 100%. In turn, `CN(CCCNCc1cccc2ccccc12)CCCNCc1cccc2ccccc12.Cl` registered an Inhibition of 100%. The compound `COc1ccc(CN2CCC(NCc3cccc(C(F)(F)F)c3)CC2)cc1.O=C(O)C(F)(F)F` had an Inhibition of 99%.

`CCn1cc(-c2cc(C(=O)Nc3ccc(OC)cc3C)c3ccccc3n2)c(C)n1` registered an Inhibition of 97%.

For the compound `CCCc1cc(Cc2cnc(N)nc2N)cc(CC)c1OC.Cl`, the Inhibition amounted to 97%.

Regarding `CC1(C)CN2CCCC2c2cc(NC(=O)/C=C/c3ccccc3Cl)ccc21.Cl` (stereo not given), the Inhibition came out at 88%. The value for `Cc1c(C(=O)N2CCc3cc4nccc(N5CCN6CCC[C@H]6C5)c4cc32)cnn1-c1ccc(C#N)cc1.Cl` was 90%.

As to `O=C(NCCc1ccccc1)N(Cc1cccc(-c2ccc(CNCCc3ccccc3)cc2)c1)C1CCN(Cc2ccccc2)CC1.O=C(O)C(F)(F)F`, the Inhibition is on record as 90%.

As to `NS(=O)(=O)c1cccc(-c2ccc3c(O)ncnc3c2)c1`, the Inhibition stood at 99%. The value for `C[C@H](Cc1ccc(C[C@@H](C)NCC(O)c2cc(Cl)c(N)c(Cl)c2)cc1)NCC(O)c1cc(Cl)c(N)c(Cl)c1` (stereo not given in full) was 98%. The compound `COc1ccc2nc(C)cc(NC3Cc4ccccc4C3)c2c1.Cl` gave an Inhibition of 98%. For the compound `COc1ccc(CCN(C)CCOc2ccc(NC(=O)COc3ccc4sc5ccccc5c(=O)c4c3)cc2)cc1OC`, the Inhibition stood at 100%. The same measure for `O=C(Cc1ccccc1)NC(c1ccco1)c1cc(Cl)c2cccnc2c1O` (stereo not given): 89%. On to `COc1cccc(OC(C)(C)c2nc(N[C@@H](C)c3ccccc3)c3cn[nH]c3n2)c1`, for which the Inhibition stood at 89%. In the case of `Cc1cccc2nc(-c3cccc(-c4ccc(NC(=O)C(C)CN5CCOCC5)cc4)c3)[nH]c12` (stereo not given), the Inhibition is reported as 93%. For the compound `Cn1cncc1C(=O)Nc1cccc(-c2csc(-c3nc4ccccc4[nH]3)c2)c1`, the Inhibition turned out to be 100%. In turn, `CC(C)(C)OC(=O)N1CCN(c2ccccc2NC(=O)c2cccc(C(F)(F)F)c2Oc2ccc(F)cc2)CC1` showed an Inhibition of 100%. In turn, `COc1ccc(CNC2CCN(C)CC2)cc1-c1ccc(S(=O)(=O)NCCN2CCCC2)s1.O=C(O)C(F)(F)F` had an Inhibition of 90%.

In turn, `CCOC(=O)c1ccc(NC(=O)Nc2ccc(Cn3ncc(N4CCCNCC4)c(Cl)c3=O)cc2)cc1.O=C(O)C(F)(F)F` came in with an Inhibition of 88%. The compound `O=C(c1ccc(-c2ccc(-c3nc4ccccc4[nH]3)s2)cc1)N1CCCCC1CN1CCC(O)C1` (stereo not given) registered an Inhibition of 84%.

Compound `CCCCc1ccc(-c2nc(NC(=O)Nc3[nH]c(-c4ccccc4)nc3C(=O)OCC)c(C(=O)OCC)[nH]2)cc1` registered an Inhibition of 95%.

The compound `Cc1ccc([N+](=O)[O-])cc1NC(=O)N(CC(O)c1ccccc1)C1CCCCC1` (stereo not given) yielded an Inhibition of 100%. As for `O=C(NCCCCN1CCC(c2ccc3c(c2OCCO)CCCC3)CC1)c1sc(-c2ccc(C(F)(F)F)cc2)nc1CO`, the Inhibition is given as 95%. As to `O=S(=O)(c1cccc(Cl)c1F)N(CCC(O)(C(F)(F)F)C(F)(F)F)Cc1cccc(O)c1`, the Inhibition was 100%. Take `Fc1ccc2[nH]c(-c3cccc(-c4ccc(CNCCN5CCNCC5)cc4)c3)nc2c1.O=C(O)C(F)(F)F`: the Inhibition amounted to 90%.

As a reminder, the Inhibition is the change of the read-out against control, counted positive when it falls. High values mean a response far below the control, low ones a response near the control.
